Screening results deposited in PubChem BioAssay by several laboratories.
Compounds with a hit are over-represented: about 2.6% of the library has one in this group of screens.
TLR9-MyD88 block: inhibitors of TLR9-MyD88 association in cells, primary screen, cell-based, CHO, BLA complementation, fluorescence; CCF4 FRET ratio; actives 0.21% (n = 340,000); inhibition, % at 4.98 µM; Toll-like receptor 9 (Homo sapiens) + Myeloid differentiation primary response protein …;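 active means inhibition above the mean over all tested compounds plus 3 SD, cut at about 21% in these data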;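 further: 0% = DMSO only wells and 100% = clavulanate BLA inhibitor control wells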
Granule exo inh: LAMP-1 surface exposure blockers, TALL-104 cells – cell-based, flow cytometry, MLPCN library, primary screen. TALL-104 LAMP-1 surface exposure; cells stimulated with thapsigargin and PMA. inhibition, % at 10 µM. actives 0.66% (n = 360,000). AID 651702, 2012;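 active means inhibition above about 55%, limit read from the data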
NOD2 RIPK2 PPI: NOD2-RIPK2 binding disruptors in cells, primary screen, fluorescence, CHO cells, BLA complementation | Receptor-interacting serine/threonine-protein kinase 2 (Homo sapiens), O43353 | CCF4 ratio | inhibition, % at 4.98 µM | actives 0.38% (n = 360,000) | AID 624267, 2012; in the data active means inhibition above about 21%;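 further: 0% = vehicle only and 100% = reference blocker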
PRMT1 inh: PRMT1 methyltransferase inhibitors, primary screen, biochemical, fluorescence polarization. AID 652257, 2013. actives 1.3% (n = 370,000). inhibition, % at 2.79 µM. Protein arginine N-methyltransferase 1 (Homo sapiens), Q99873. recombinant PRMT1, activity-based probe fluorescence polarization;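 active means inhibition above about 21% made by adding two undisclosed values, limit read from the data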
TLR4 MyD88 comp: inhibitors of TLR4-MyD88 association in cells, primary screen, cell-based, HeLa CL3-4, BLA complementation, FRET ratio. Toll-like receptor 4 (Homo sapiens) + Myeloid differentiation primary response protein …. HeLa CL3-4 TLR4/MyD88 BLA complementation. inhibition, % at 8.4 µM. actives 0.18% (n = 200,000). AID 861, 2007; in the data active means inhibition above about 25%;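 further: 0% = vehicle and 100% = reference inhibitor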
ABHD5-PLIN5 inh: ABHD5-PLIN5 interaction inhibitors, primary screen, cell lysate, split luciferase complementation, luminescence; Split G. princeps luciferase complementation, 4 h; inhibition, % at 4 µM; actives 0.78% (n = 360,000);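 active means inhibition above the mean inhibition across every tested compound plus 3 SD, cut at about 22% in these data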;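 further: 0% = DMSO only wells and the 100% control is not disclosed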
Granule exo CP1: inhibitors of lytic granule exocytosis, confirmation, TALL-104 cells, flow cytometry, Cherry Pick01. inhibition, % at 10 µM. LAMP-1 externalization; stimulated with PMA plus thapsigargin. AID 651954, 2012. actives 11% (n = 1,500). shares compounds with Granule exo inh; in the data active means inhibition above about 60%;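 further: 0% = stimulated vehicle wells and 100% = unstimulated wells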
An asterisk follows results filed as active; x = no result shown.

SMILES	TLR9-MyD88 block	Granule exo inh	NOD2 RIPK2 PPI	PRMT1 inh	TLR4 MyD88 comp	ABHD5-PLIN5 inh	Granule exo CP1
O=C(CCCc1c[nH]c2ccccc12)NCCc1c[nH]c2ccccc12	-5.4	80.5*	9.5	-1.2	x	-1.6	-13.6
O=C(CCN1CCOCC1)c1ccc(Br)cc1	-8.5	95.7*	-1.0	4.7	-0.2	-2.8	40.9
CCC(=O)N1CCc2cc(Br)cc(S(=O)(=O)N(C)c3ccc(OC)cc3)c21	-1.7	73.6*	0.5	-1.4	x	5.5	-12.4
O=C(CCCc1ccccc1)Nc1ccnn1C1CCN(Cc2ccccc2)CC1	-4.9	63.9*	2.6	-0.7	x	8.5	-4.7
Cc1c(Cl)cccc1NC(=S)NC1CCN(Cc2ccccc2)CC1	-9.2	45.8	-6.4	0.6	3.2	4.8	x
O=S(=O)(c1cnc(Cl)c(Cl)c1)N1CCc2ccccc21	-4.1	-5.2	-4.6	-4.2	x	3.3	x
Cc1ccc(C)c(CN2CCC(CNC(=O)Nc3ccc(Cl)cc3)CC2)c1	-7.3	65.9*	7.0	-3.9	x	5.6	-1.5
Cc1cc(N2CCN(c3ccccc3)CC2)nc2ccccc12	1.8	89.4*	-2.6	-0.4	x	-7.4	-4.3
CCOC(=O)[C@@H]1[C@H]2COc3ccccc3[C@H]2N2C(=O)N(c3ccc(Cl)cc3)C(=O)[C@]12C	4.7	-15.0	-5.7	0.1	x	0.6	x
Cc1noc(C)c1S(=O)(=O)N(C)C[C@H]1Oc2c(NC(=O)Nc3ccccc3)cccc2C(=O)N([C@H](C)CO)C[C@@H]1C	-2.6	65.4*	-0.7	-1.0	x	-3.7	-14.1
Cn1cc(-c2cccc3[nH]cc(-c4ccccc4)c23)c2ccccc21	x	x	x	1.8	x	x	x
Cc1ccc(S(=O)(=O)N2C(=O)C(c3ccccc3)SC2=Nc2ccccc2)cc1 (stereo not given)	4.7	1.8	-5.8	-1.4	-3.5	-15.6	x
C[C@H]1COc2cc(NCCO)ccc2S(=O)(=O)N1	x	x	x	0.5	x	x	x
COc1ccccc1NC(=O)O/N=C(\N)c1ccccc1	3.9	3.5	5.4	-4.9	x	1.3	x
O=S(=O)(c1ccccc1)c1nnn2c1nc(NC1CCN(Cc3ccccc3)CC1)c1cc(Cl)ccc12	-5.1	63.8*	-0.9	-2.9	x	4.0	69.2*
O=C(COc1ccccc1)Nc1cc(C(F)(F)F)ccc1N1CCCC1	-1.5	73.6*	-3.9	0.1	-7.0	-2.3	-13.0
Cc1ccc2nc(-c3ccccc3)c(Cc3cccc(F)c3)n2c1	x	-9.0	-2.9	0.4	x	-4.9	x
CCOC(=O)c1c(CSc2ccc(CC)cc2)oc2ccc(O)c(CN(C)C)c12	-3.4	80.4*	12.4	1.0	x	21.0	42.6
COC(=O)c1c(NC(=O)c2ccccc2OC)sc(C(=O)N2CCOCC2)c1C	7.8	67.8*	-5.5	-0.8	x	-3.3	-3.0
OCc1ccccc1OCCCN1CCC(Cc2ccccc2)CC1	-7.2	69.1*	-11.4	-1.3	x	-0.9	-10.5
O=C(NC1CCCCN(Cc2cccc(C(F)(F)F)c2)C1=O)c1ccc(Cl)cc1 (stereo not given)	x	x	x	-2.1	x	x	x
